Screens: PubChem, several laboratories
An excerpt weighted towards active compounds, which were near 27% of everything screened.
sEH activator – increases human soluble epoxide hydrolase activity; 91,000 compounds, 0.04% hits; P34913; activation, % at 2 µM; purified human sEH enzymatic activity, activator screen; AID 717; in the data active = activation above about 37%
Target sequence (P34913 whole entry, looked up): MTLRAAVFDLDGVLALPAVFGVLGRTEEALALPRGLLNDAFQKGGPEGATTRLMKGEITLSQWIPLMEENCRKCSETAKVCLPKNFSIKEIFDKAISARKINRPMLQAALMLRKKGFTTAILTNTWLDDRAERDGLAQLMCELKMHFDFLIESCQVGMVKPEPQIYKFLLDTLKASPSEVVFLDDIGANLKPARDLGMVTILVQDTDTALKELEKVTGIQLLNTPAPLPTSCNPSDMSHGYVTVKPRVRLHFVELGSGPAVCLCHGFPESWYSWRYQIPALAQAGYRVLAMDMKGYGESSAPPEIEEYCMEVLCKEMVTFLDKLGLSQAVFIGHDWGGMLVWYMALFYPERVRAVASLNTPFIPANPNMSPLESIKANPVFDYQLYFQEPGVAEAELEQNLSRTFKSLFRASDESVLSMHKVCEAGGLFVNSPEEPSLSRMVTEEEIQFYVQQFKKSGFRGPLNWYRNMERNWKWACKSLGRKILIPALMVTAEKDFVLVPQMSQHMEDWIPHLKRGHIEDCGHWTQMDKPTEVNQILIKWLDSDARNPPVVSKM
CYP2C19 act – cytochrome P450 2C19 (human) activation. 96,000 tested, under 10 active. AID 1025. activation factor at 5 µM. P33261. recombinant CYP2C19, luciferin-H EGE luminescence; active compounds read high; 0 = fully inhibited enzyme, 1 = untreated enzyme;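 active = activation factor of at least 2 at 5 µM in the primary screen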;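 note: 0 = wells with 2.5 mM tranylcypromine and 1 = vehicle-only wells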
CYP2C9 inh – human CYP2C9 inhibition | AID 777 | inhibition, % at 5 µM | CYP2C9 Supersomes, luciferin-H conversion, luminescence | 96,000 compounds, 20% hits;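 active = blocking of liver enzyme CYP2C9 beyond about 50% at 5 µM, limit read from the data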
CYP2C9 act – CYP2C9 (human) activation; P11712; recombinant CYP2C9, luciferin-H conversion, luminescence; active compounds read high; factor 1 = untreated enzyme, 0 = blocked; activation factor at 5 µM; 96,000 compounds, 1.4% hits; AID 1024;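 active = activation factor of 2 or more for CYP2C9 at a 5 µM dose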;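 note: 0 = sulfaphenazole-blocked wells and 1 = vehicle-only wells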
CYP2C19 inhib – inhibitors of human CYP2C19; inhibition, % at 5 µM; 96,000 compounds, 21% hits; CYP2C19 Supersomes, luciferin-H EGE luminescence, 30 min; P33261;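 active = CYP2C19 inhibition above a set limit at 5 µM in the primary screen, cut at about 50% in these data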;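 note: plate controls were negative control wells for no effect and 2.5 mM tranylcypromine positive control for full effect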
sEH inhibitor – soluble epoxide hydrolase (human) inhibition. recombinant human sEH enzymatic activity assay. P34913. inhibition, % at 2 µM. 91,000 compounds, 0.34% hits. AID 707; in the data active = inhibition above about 80%
* marks the source's active call; other numbers are inactive results; . = not tested or not shown.

SMILES	sEH activator	CYP2C19 act	CYP2C9 inh	CYP2C9 act	CYP2C19 inhib	sEH inhibitor
COc1ccccc1C(=O)Nn1cnc2ccccc2c1=O	-6	0.9	17	0.8	13	5
CCC(C(=O)O)n1nnc(-c2ccc(-c3ccc(OC)cc3)cc2)n1 (stereo not given)	6	1	28	0.7	0	-7
CCN(CC)S(=O)(=O)c1ccc2c(c1)c(=O)c(C(=O)N1CCN(c3ccccc3)CC1)cn2C	4	.	.	.	.	-2
Cc1cc(C)nc(N2CCC(C(=O)NCCc3ccccc3)CC2)n1	-38	0.9	-74	1.7	8	37
CCN(CCCNC(=O)CCc1nc(-c2ccc(OC)cc2)no1)c1cccc(C)c1	-38	0.1	87*	0.1	93*	39
COC(=O)CCC(=O)c1oc2ccccc2c1N	10	0.2	35	0.7	84*	-8
CCOC(=O)Cc1nnc(Nc2cccc(O)c2)c2ccccc12	-1	0.8	-12	1.1	22	2
COCCCNC(=O)C(=O)N/N=C/c1ccc(OCC(=O)Nc2cccc(Cl)c2C)c(OC)c1	5	0.9	3	1	9	-5
COc1ccc(OC)c(NC(=O)CSc2ccc3ccccc3c2)c1	5	0.7	-29	1.3	32	-4
CC(=O)c1c(C)n(CC(=O)NCc2ccc3c(c2)OCO3)c2ccccc12	-9	0.3	59*	0.4	75*	12
Cc1cc(=S)n(-c2ccccc2)n1C	3	1	-4	1	4	-3
CCOC(=O)c1ccc(Nc2nc(C)cc(C)c2C#N)cc1	-4	1	-13	1.1	-4	5
COc1cccc(NC(=O)CSc2nnc(-c3ccoc3C)n2-c2ccccc2)c1	7	0.7	59*	0.4	33	-14
N#CC1=C(SCC(=O)c2ccc(Br)cc2)NC2=C(C(=O)CCC2)C1c1ccco1 (stereo not given)	.	0	99*	0	99*	.
Nc1nonc1-c1noc(N2CCOCC2)n1	-4	.	.	.	.	6
COc1ccccc1OC(=O)c1ccc(S(=O)(=O)N(C)C)cc1	-6	0.6	52*	0.5	36	5
CCOc1cc(C(c2c(C)[nH][nH]c2=O)c2c(C)[nH][nH]c2=O)ccc1OC(=O)c1cccc([N+](=O)[O-])c1	-2	0.6	54*	0.5	41	4
COCCOC(=O)c1[nH]c2c(c1C)C(=O)CC(c1cc(OC)ccc1OC)C2 (stereo not given)	.	0.9	59*	0.4	8	.
Cc1csc(SCc2nnc(-c3ccc(Cl)cc3)o2)n1	-2	0.4	24	0.8	62*	-1
CC(=O)OC1COC(N2CCc3cc(Br)c([N+](=O)[O-])cc32)C(OC(C)=O)C1OC(C)=O (stereo not given)	-10	0.1	94*	0.1	88*	12
COC(=O)c1cc(C(=O)OC)n(Cc2ccc(Br)cc2)n1	-9	0.1	58*	0.4	91*	12
CCC(=O)N[C@@H]1CC(C(C)(C)NC(=O)CC)CC=C1C (stereo not given in full)	.	1	8	0.9	2	.
CCOC(=O)c1ccc(NC(=O)c2ccc(NC(=O)c3ccccc3)cc2)cc1	11	0.9	42	0.6	12	-13
O=C(CN(Cc1ccco1)C(=O)c1cccc(Cl)c1)Nc1c(Cl)cc(Cl)cc1Cl	11	0.5	62*	0.4	51*	-9
O=C(CCNS(=O)(=O)c1ccc(Cl)cc1)N1CCC2(O)CCCCC2C1 (stereo not given)	-8	1.1	16	0.8	-9	9
SMILES	sEH activator	CYP2C19 act	CYP2C9 inh	CYP2C9 act	CYP2C19 inhib	sEH inhibitor
Cc1ccc(CNC(=O)C2CC(c3cccc([N+](=O)[O-])c3)=NO2)o1 (stereo not given)	-17	0.9	-18	1.2	11	18
COc1ccc(/C=C2\CCc3ccccc3C2=O)cc1Cn1nc(C)cc1C	9	0.1	53*	0.5	90*	-12
Cc1onc(-c2ccccc2)c1C(=O)N1CCN(S(=O)(=O)c2ccc3c(c2)OCCO3)CC1	.	0.3	41	0.6	74*	.
COc1ccccc1N(CC(=O)Nc1ccccc1C(=O)NCC(C)C)S(C)(=O)=O	-11	0.5	77*	0.2	47	13
CCOC(=O)c1c(NC(=O)CSc2nnnn2CC)sc(C)c1C	-3	0.9	52*	0.5	14	4
O=C(c1ccc2c(c1)OCO2)[C@@H]1[C@@H]2C(=O)N(C3CCCCC3)C(=O)[C@@H]2C2c3ccccc3C=CN21 (stereo not given in full)	.	0.4	76*	0.2	58*	.
CC(=O)Oc1ccc2c(c1)cc(C)n2C	-3	.	.	.	.	6
O=C(COc1ccccc1Br)N1CCN(c2ccccc2)CC1	-11	0.1	-4	1	95*	13
CCOc1cc(-c2cc(-c3ccccc3)nc(N)c2C#N)ccc1O	2	0.5	54*	0.5	52*	-8
COc1cccc(-c2ccc(=O)n(CC(=O)Nc3cc4c(cc3NC(C)=O)OCCO4)n2)c1	8	0.3	38	0.6	69*	-10
Cc1ccc(CNC(=O)C2CCN(S(=O)(=O)c3cnc[nH]3)CC2)cc1	9	0.8	90*	0.1	16	-10
CCCCN(C)C(=O)c1sc2ncn(CC)c(=O)c2c1C	-2	1.2	-4	1	-20	5
O=C(CSc1ccccn1)N1CCN(c2cccc(Cl)c2)CC1	-5	0.3	36	0.6	72*	7
COCCNC(=O)NC(=O)COC(=O)c1cc([N+](=O)[O-])ccc1Sc1nc(C)cs1	8	1	21	0.8	4	-7
Cc1cc(C)c2cc(C#N)c(SCC(=O)NCc3ccco3)nc2c1	-11	0.7	71*	0.3	29	11
COc1ccc(C2(O)CCN(CC(=O)Nc3nccs3)CC2)c(OC)c1	10	0.6	14	0.9	42	-12
COC(=O)c1ccccc1N(C)S(C)(=O)=O	-4	1.1	-10	1.1	-5	4
COc1ccccc1OCCCn1c(=O)oc2ccc(C)cc21	12	0.4	20	0.8	56*	-12
COc1ccc(-n2c(=O)c3ccccc3n(CC(=O)Nc3cc(C)on3)c2=O)cc1OC	.	0.9	26	0.7	8	.
Fc1ccc2c(c1)C(c1ccc(N3CCOCC3)cc1)=NNC(c1cccs1)=N2	2	0.1	84*	0.2	90*	0
COc1ccc(CCNC(=O)c2n[nH]c(=O)c3ccccc23)cc1	7	1	5	1	-2	-9
CC(Sc1nnc(CNc2cccc3ccccc23)n1-c1ccccc1)C(=O)N/N=C/c1ccco1 (stereo not given)	-1	0.8	13	0.9	15	4
